This is a sample that favours compounds with a hit; in the whole collection about 19% have one here.
DT40 TDP1 no CPT – qHTS for Inhibitors of human tyrosyl-DNA phosphodiesterase 1 (TDP1): qHTS in cells in absence of CPT; 15% of 420,000 active; Potency, µM (highest dose often 46.2 µM), usual class: inhibitors; DT40 Tdp1-/- hTDP1 cells, no CPT, ATP luminescence, 48 h; note: nearly all actives have a fitted effect of over 55% in size
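Cells were dispensed at 400 per well, compounds added by pin tool, plates incubated ≥48 hr at 37 °C, then CellTiter-Glo added for 30 min at room temperature before luminescence reading. Line: DT40 Tdp1-/- complemented with hTDP1; camptothecin omitted.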
HT1080-NT tox – qHTS for induction of synthetic lethality in tumor cells producing 2HG: qHTS for the HT-1080-NT fibrosarcoma cell line. HT-1080-NT fibrosarcoma viability, CellTiter-Glo ATP luminescence, 48 h. Potency, µM (titrated, usually from 46.1 µM), most hits filed as cytotoxic. 1.6% of 360,000 active. AID 686970, 2013;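 note: NT is the 2HG producing partner of a matched IDH1 knockdown line; nearly all actives have a fitted effect of over 55% in size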
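A 48-hour cytotoxicity screen used HT-1080-NT cells plated 2 hours before compound delivery. ATP-based CellTiter-Glo luminescence measured viability, normalized to DMSO and no-cell controls.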
KB-V1 MDR tox – qHTS assay for MDR1-selective chemotherapeutics: Primary screen using the drug-selected MDR subline cells KB-V1. KB-V1 MDR cells viability, CellTiter-Glo, 72 h. Potency, µM (titrated, usually from 46.1 µM), actives largely listed as cytotoxic. 3.4% of 400,000 active. AID 1347076, 2019; note: nearly all actives have a fitted effect of over 60% in size
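Drug-selected KB-V1 cells, grown in DMEM lacking phenol red with 10% FBS, receive compound titrations; after three days at 37 degrees C, surviving cell ATP is quantified by CellTiter-Glo luminescence and responses normalized and curve-fitted.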
KB-3-1 tox – qHTS assay for MDR1-selective chemotherapeutics: Primary screen using the parental adenocarcinoma cell KB-3-1 | KB-3-1 viability, CellTiter-Glo ATP luminescence, 72 h | Potency, µM (titrated, usually from 46.1 µM), most hits filed as cytotoxic | 1.4% of 400,000 active; note: nearly all actives have a fitted effect of over 60% in size
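KB-3-1 parental drug-naive adenocarcinoma cells in DMEM/10% FBS, incubated 72 h at 37 C with pin-transferred compounds across a concentration series. Viability by CellTiter-Glo luminescence; concentration-response curves fitted after normalization.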
HT1080 IDH1KD tx – qHTS for induction of synthetic lethality in tumor cells producing 2HG: qHTS for the HT-1080-IDH1KD cell line; AID 686971, 2013; HT-1080 IDH1 knockdown viability, ATP luminescence, 48 h; 2% of 360,000 active; Potency, µM (top dose mostly 46.1 µM), actives largely listed as cytotoxic
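Viability of IDH1-knockdown HT-1080 fibrosarcoma cells was assessed by CellTiter-Glo after 48 h at 37 °C with titrated compound; concentration-effect curves were classified by fit quality and response size.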
TDP1 cell CPT – qHTS for Inhibitors of human tyrosyl-DNA phosphodiesterase 1 (TDP1): qHTS in cells in presence of CPT; 12% of 420,000 active; Potency, µM (series often up to 46.2 µM), most hits filed as inhibitors; chicken DT40 Tdp1-/-;hTDP1 cells + 20 nM CPT, ATP luminescence, 48 h; note: nearly all actives have a fitted effect of over 55% in size
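Chicken DT40 Tdp1-/- cells complemented with human TDP1, 400 cells/well, exposed to compounds plus 20 nM camptothecin for at least 48 h at 37 C; viability read as ATP content by CellTiter-Glo luminescence.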
Hits are given with their value; . = inactive; ? = inconclusive; / = not tested or not shown. Calls come from the whole dose curve; as a rule, active = well fitted curve in the direction sought with a large enough effect; inconclusive = small, poorly fitted or top-dose-only effect, or another doubt; inactive = no such curve, though single readings can be large; an effect the other way counts as inactive or inconclusive.

SMILES | DT40 TDP1 no CPT | HT1080-NT tox | KB-V1 MDR tox | KB-3-1 tox | HT1080 IDH1KD tx | TDP1 cell CPT
O=C(Nc1ccccc1)N1CCc2scc[n+]2-c2ccccc21 | 12µM | . | . | . | . | 5.8µM
Cc1nnc(-c2ccco2)c2cn(-c3cccc(Br)c3)nc12 | 23.1µM | . | ? | . | . | ?
CCc1nn2c(=O)cc(COC(=O)c3ccc(NC(=O)c4cccs4)cc3)nc2s1 | 6.5µM | / | / | / | / | 6.5µM
CN(Cc1ccco1)c1ncnc2ccc(-c3ccoc3)cc12 | ? | / | . | . | / | 18µM
Cc1nnc(SCCCn2c(N3CCN(c4ccccc4)CC3)nc3c2c(=O)[nH]c(=O)n3C)s1 | ? | . | ? | . | . | ?
COc1cccc(CNc2nc3cc(-c4ccccc4C)sc3c(=O)n2C)c1OC | 23µM | ? | . | ? | ? | 15µM
CC(C)NC(=O)CCc1nc2cccnc2n1-c1ccccc1 | . | . | . | . | . | .
Cc1nnc(C)n1/N=C/c1cc2ccccc2nc1Cl | 2.9µM | . | . | . | . | 2.6µM
O=S1(=O)C[C@@H](N2CCN(c3ccccn3)CC2)[C@H](COCc2ccccc2)N1 | . | . | . | . | . | .
COc1ccc(N2CCN(C(=O)c3ccc(NS(=O)(=O)c4cccs4)cc3)CC2)cc1 | 13µM | . | . | . | . | ?
NC(CSCSCC(N)C(=O)O)C(=O)O (configuration not stated) | . | / | / | / | / | .
COc1ccc(C(=O)NC(=S)Nc2ccc3[nH]c(=O)[nH]c3c2)c(OC)c1 | . | . | . | . | . | .
Cc1cc(N2CCN(C)CC2)nc2ccc(NC(=S)N3CCN(c4ccc(F)cc4)CC3)cc12 | 10µM | ? | . | . | ? | ?
CCN(CC)c1cc(C)c2cc(NC(=O)/C=C/c3ccccc3OC(C)C)ccc2n1 | 23µM | / | . | . | / | ?
CC(C)(C)OC(=O)N1CCN(C(=O)c2ncn3c2c(=O)[nH]c2ccccc23)CC1 | . | . | . | . | . | .
COC(=O)C1(C(=O)OC)c2cc3c(cc2CN(S(=O)(=O)c2ccc(C)cc2)C1CC(C)=O)OCO3 (configuration not stated) | . | . | . | . | . | .
CCOC(=O)c1ccc(NC(=O)c2ccc3c(c2)CCN3S(=O)(=O)c2ccc(Cl)cc2)cc1 | ? | / | . | . | / | 7.31µM
COc1cc(C(=O)Nc2nnc(S(=O)(=O)N3CCCCCC3)s2)cc(OC)c1OC | . | . | . | . | . | .
CCOc1cc2sc(N3CCC(C(=O)Nc4cc(C)cc(C)c4)CC3)nc2cc1Br | . | / | . | . | / | 20.6µM
CN(C)c1ccc(-c2ccnc3c2CC(C)(C(=O)Nc2ccc(Cl)cc2)O3)cc1 (configuration not stated) | ? | . | . | . | . | ?
Nc1oc2ccc(F)cc2c(=O)c1C=O | . | . | . | . | . | .
O=C(NC1CCN(Cc2ccccc2Cl)CC1)c1ccccc1 | ? | . | . | . | . | .
CCCCCNC(=O)C(c1ccccc1F)n1c(=O)c(-c2ccco2)nc2ccccc21 (configuration not stated) | ? | . | . | . | . | ?
CCCCCN(C(=O)CCC(=O)OCc1cccc(C)c1)c1c(N)n(CCCC)c(=O)[nH]c1=O | ? | . | . | . | . | 21µM
COc1ccc(-c2cc(C(=O)Nc3ccccc3N3CCOCC3)c3ccccc3n2)cc1OC | 4.6µM | . | ? | ? | ? | 7.3µM
COCCN(C(=O)C(F)(F)F)C(C(=O)NC1CCCCC1)c1ccco1 (configuration not stated) | ? | . | . | . | . | .
CCOC(=O)c1ccc(NC(=O)CCCN2C(=O)NC3(CCCC3)C2=O)cc1 | . | . | ? | . | . | .
Cc1ccccc1OC1C(=O)N(CC2CCCO2)C1c1ccc2c(c1)OCO2 (configuration not stated) | 13µM | . | . | . | . | 15µM
S=c1[nH]nc(Cc2noc3ccccc23)n1-c1ccccc1 | ? | . | . | . | . | ?
